This is an account of results in PubChem BioAssay.

Assay [1] can be described thus: small molecules captured by biotinylated probe aFSTL3 – biochemical, small-molecule microarray, fluorescence 635/667, stem cell growth factor project, primary screen (AID 1064).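 Also: measures binding of the biotinylated anti-FSTL3 antibody to printed compounds.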 As to conditions: higher = more signal.
Assay [2] can be described thus: binders from COS7 lysate, DM2A8 probe, primary screen, torsin A project, cell lysate, small-molecule microarray, fluorescence 635/667 (AID 1065). As to conditions: higher = more signal, COS7 lysate expressing mutant human TOR1A.
Assay [3] is described as follows: small molecules captured by biotinylated probe aFGF2 – biochemical, small-molecule microarray, fluorescence 635/667, stem cell growth factor project, primary screen (AID 1067).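 Also: measures binding of biotinylated aFGF2 protein to printed compounds on slides; z-score merges feature fluorescence and signal-to-noise across triplicate slides.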 As to conditions: higher = more signal.
Assay [4] in a line: small molecules captured by biotinylated probe aFGF10 – biochemical, small-molecule microarray, fluorescence 635/667, stem cell growth factor project, primary screen (AID 1071).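 Also: score merges 667 nm spot intensity and signal to noise from triplicate slides.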 As to conditions: higher = more signal.
Assay [5] addresses Neurogenic locus notch homolog protein 2 (Homo sapiens) (UniProt Q04721). In words: small molecules binding Notch2 protein – biochemical, small-molecule microarray, 635 nm fluorescence, stem cell growth factors, primary screen (AID 1073). As to conditions: higher = more signal.
For assay [6], the target named is Pro-neuregulin-1, membrane-bound isoform (Homo sapiens) (UniProt Q02297). Briefly: small molecules binding neuregulin-1 protein – biochemical, small-molecule microarray, fluorescence 635/667, psychiatric disease protein project, primary screen (AID 1075).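 Also: score combines 667 nm spot fluorescence with signal to noise.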 As to conditions: NRG1 binding, 635 nm fluorescence, higher = more signal.
For assay [7], the system named is Neuregulin-1 EGF-like domain. In words: small molecules binding NRG1 EGF domain – biochemical, small-molecule microarray, 635 nm fluorescence, primary screen (AID 1081).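 Also: binding of the protein to compounds printed on small-molecule microarray slides.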 As to conditions: higher = more signal.
Assay [8] is described as follows: FRG1 expression reporter modulators in myotubes – cell-based, C2C12 myotubes, firefly/Renilla luciferase, luminescence, FRG1 inhibition for FSHD, primary screen (AID 1084). As to conditions: FRG1 promoter luciferase, higher = more signal, called active from +8 up or from −8 down.
Assay [9] can be described thus: small molecules captured by biotinylated probe aFST – biochemical, small-molecule microarray, fluorescence 635/667, stem cell growth factor project, primary screen (AID 1086).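 Also: score merges 667 nm fluorescence with signal-to-noise of each printed compound spot.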 As to conditions: higher = more signal.
The nature of assay [10]: binders of probe aHhip on microarray, primary screen, stem cell growth factor project, biochemical, small-molecule microarray, fluorescence 635/667 (AID 1087).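 Also: score merges spot fluorescence at 667nm with spot signal to noise ratio.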 As to conditions: higher = more signal.
Assay [11] deals with PRMT1 (protein arginine N-methyltransferase 1). In words: small molecules binding arginine methyltransferase PRMT1 – biochemical, small-molecule microarray, 635 nm fluorescence, primary screen (AID 1088).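 Also: binding of Prmt1 protein to compounds spotted on small-molecule microarray slides.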 The conditions noted are these: higher = more signal.
Assay [12] in a line: growth effects on S. cerevisiae YJM789 – YJM789 clinical isolate, OD600, 24 h, basal, primary screen (AID 1089).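 Also: growth of clinical yeast isolate S. cerevisiae YJM 789 seeded 1000 cells per well; test concentration not given here.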 As to conditions: higher = more signal, called active from +8 up or from −8 down.
The nature of assay [13]: S. pombe growth modifiers, basal conditions – strain 972, OD600, 24 h, no modulator, primary screen (AID 1090).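 Also: basal condition with compound alone and no growth modifier present; test concentration not given here.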 As to conditions: S. pombe 972 growth, higher = more signal, called active from +8 up or from −8 down.
Assay [14] can be described thus: budding yeast growth modifiers under rapamycin – strain BY4716, OD600, 96 h, primary screen (AID 1091). Also: test concentration not given here. As to conditions: S. cerevisiae BY4716 + rapamycin, higher = more signal, called active from +8 up or from −8 down.
Assay [15] addresses Torsin-1A-interacting protein 2 (Homo sapiens) (UniProt Q8NFQ8). Briefly: small molecules binding lysate-expressed LULL1 – cell lysate, human LULL1 lysate, 635/667 nm fluorescence, primary screen (AID 1092).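 Also: probe is lysate of COS7 cells overexpressing human LULL1; score merges per-feature 667 nm fluorescence with signal-to-noise.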 The conditions noted are these: small-molecule microarray, hLULL1 lysate binding, 635 nm fluorescence; higher = more signal.
A short description of assay [16]: optical density change of DRC41 E. coli – strain DRC41, OD650, 24 h, E. coli filamentation project, primary screen (AID 1093).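 Also: MC1000 strain lacking acrAB efflux and sulA so SOS filamentation is blocked; test concentration not given here.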 The conditions noted are these: E. coli DRC41 growth, higher = more signal, called active from +8 up or from −8 down.
Assay [17] is described as follows: probe aLefty2 binding to arrayed compounds – biochemical, biotinylated probe, 635/667 nm fluorescence, primary screen (AID 1094).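 Also: score merges spot fluorescence near 667 nm with spot signal-to-noise ratio.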 The conditions noted are these: small-molecule microarray, higher = more signal.
The test system of assay [18] is Noggin (protein binding on small-molecule microarray). Briefly: small molecules binding Noggin protein – biochemical, 635/667 nm fluorescence, primary screen (AID 1095).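 Also: score merges 667 nm feature fluorescence with signal to noise over triplicate slides.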 As to conditions: 635 nm fluorescence, higher = more signal.
For assay [19], the target named is Neurogenic locus notch homolog protein 3 (Homo sapiens) (UniProt Q9UM47). Briefly: small molecules binding NOTCH3 protein – biochemical, 635/667 nm fluorescence, primary screen (AID 1096). As to conditions: small-molecule microarray, 635 nm fluorescence, higher = more signal.
Assay [20] can be described thus: probe aEGFR binding to arrayed compounds – biochemical, biotinylated probe, 635/667 nm fluorescence, primary screen (AID 1097).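 Also: probe is a biotinylated anti-EGFR antibody binding compounds printed on slides; score combines fluorescence near 667 nm and signal to noise of each spot.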 The conditions noted are these: small-molecule microarray, higher = more signal.

Activity calls are given as the source filed them.

Neurogenic locus notch homolog protein 2 (Homo sapiens), sequence (Q04721 whole entry, looked up, canonical isoform): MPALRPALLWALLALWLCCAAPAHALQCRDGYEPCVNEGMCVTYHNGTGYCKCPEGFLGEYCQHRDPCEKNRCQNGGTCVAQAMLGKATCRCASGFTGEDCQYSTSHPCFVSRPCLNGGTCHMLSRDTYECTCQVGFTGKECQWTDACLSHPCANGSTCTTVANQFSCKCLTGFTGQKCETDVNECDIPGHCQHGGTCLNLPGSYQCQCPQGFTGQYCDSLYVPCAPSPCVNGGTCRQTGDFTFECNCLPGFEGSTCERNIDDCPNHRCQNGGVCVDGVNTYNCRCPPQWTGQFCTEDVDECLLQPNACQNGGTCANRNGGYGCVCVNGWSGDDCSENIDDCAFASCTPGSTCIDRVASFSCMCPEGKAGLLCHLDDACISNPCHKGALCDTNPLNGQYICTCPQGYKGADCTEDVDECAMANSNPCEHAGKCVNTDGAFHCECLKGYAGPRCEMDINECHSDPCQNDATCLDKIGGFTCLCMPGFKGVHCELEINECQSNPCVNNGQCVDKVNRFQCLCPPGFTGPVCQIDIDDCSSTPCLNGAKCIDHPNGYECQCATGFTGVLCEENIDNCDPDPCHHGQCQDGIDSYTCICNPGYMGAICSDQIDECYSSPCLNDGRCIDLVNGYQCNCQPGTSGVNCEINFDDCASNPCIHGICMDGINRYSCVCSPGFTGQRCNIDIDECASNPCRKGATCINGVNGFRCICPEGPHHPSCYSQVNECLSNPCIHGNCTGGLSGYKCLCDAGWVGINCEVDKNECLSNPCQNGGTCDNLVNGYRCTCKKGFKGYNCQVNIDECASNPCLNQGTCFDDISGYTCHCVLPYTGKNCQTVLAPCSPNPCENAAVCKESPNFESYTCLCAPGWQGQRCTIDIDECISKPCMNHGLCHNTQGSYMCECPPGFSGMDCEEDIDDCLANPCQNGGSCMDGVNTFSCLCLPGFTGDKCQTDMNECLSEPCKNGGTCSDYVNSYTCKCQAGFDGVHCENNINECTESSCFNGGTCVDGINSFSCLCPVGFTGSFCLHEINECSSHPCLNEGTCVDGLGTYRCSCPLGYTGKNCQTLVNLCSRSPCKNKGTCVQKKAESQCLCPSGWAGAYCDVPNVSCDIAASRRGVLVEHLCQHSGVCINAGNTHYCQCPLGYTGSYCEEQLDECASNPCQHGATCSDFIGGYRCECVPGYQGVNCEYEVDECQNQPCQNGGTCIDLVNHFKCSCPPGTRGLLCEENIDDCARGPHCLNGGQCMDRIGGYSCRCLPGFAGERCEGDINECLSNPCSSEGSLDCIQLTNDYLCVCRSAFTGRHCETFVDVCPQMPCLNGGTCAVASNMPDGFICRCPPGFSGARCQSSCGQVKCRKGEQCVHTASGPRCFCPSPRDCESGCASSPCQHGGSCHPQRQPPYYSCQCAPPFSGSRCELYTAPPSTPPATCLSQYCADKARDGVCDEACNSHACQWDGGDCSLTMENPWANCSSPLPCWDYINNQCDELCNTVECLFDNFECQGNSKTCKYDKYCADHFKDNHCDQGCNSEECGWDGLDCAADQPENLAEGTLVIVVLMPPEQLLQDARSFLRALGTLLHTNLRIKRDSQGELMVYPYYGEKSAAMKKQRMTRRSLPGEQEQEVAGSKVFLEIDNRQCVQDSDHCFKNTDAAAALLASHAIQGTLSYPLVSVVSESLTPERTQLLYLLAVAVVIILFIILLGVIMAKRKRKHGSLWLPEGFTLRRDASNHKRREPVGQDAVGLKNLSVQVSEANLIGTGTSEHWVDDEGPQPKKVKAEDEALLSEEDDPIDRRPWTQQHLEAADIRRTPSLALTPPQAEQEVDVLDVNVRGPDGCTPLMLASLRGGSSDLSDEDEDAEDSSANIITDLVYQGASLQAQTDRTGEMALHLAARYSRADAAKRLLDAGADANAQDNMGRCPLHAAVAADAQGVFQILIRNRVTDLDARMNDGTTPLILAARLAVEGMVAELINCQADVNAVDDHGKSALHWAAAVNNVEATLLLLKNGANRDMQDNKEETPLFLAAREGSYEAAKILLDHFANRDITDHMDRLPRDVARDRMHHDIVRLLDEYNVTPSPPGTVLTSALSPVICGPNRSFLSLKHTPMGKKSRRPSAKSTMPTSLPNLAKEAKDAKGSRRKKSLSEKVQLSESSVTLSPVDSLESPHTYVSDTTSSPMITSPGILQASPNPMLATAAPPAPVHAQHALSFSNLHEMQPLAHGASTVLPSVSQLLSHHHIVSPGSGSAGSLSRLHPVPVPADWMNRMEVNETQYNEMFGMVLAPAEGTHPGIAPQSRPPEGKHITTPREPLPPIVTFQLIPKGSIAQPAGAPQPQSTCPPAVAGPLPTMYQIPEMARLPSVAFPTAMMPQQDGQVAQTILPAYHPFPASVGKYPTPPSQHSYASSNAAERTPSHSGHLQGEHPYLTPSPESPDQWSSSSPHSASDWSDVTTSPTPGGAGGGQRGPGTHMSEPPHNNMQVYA
Torsin-1A-interacting protein 2 (Homo sapiens), sequence (Q8NFQ8 whole entry, looked up): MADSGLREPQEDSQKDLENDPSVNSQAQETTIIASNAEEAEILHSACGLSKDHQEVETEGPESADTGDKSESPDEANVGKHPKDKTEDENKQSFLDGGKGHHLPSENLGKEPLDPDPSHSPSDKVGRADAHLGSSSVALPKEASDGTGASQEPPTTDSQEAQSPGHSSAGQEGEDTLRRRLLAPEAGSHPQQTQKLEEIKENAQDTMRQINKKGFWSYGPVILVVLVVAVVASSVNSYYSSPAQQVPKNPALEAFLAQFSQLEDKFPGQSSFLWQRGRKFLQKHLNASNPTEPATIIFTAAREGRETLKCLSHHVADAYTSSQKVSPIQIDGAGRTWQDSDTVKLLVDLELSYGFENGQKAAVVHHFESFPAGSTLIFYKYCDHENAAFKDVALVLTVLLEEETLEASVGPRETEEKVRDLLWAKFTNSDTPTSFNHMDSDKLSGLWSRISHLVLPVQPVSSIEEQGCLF
Pro-neuregulin-1, membrane-bound isoform (Homo sapiens), sequence (Q02297 whole entry, looked up, the tested form may be a part, canonical isoform): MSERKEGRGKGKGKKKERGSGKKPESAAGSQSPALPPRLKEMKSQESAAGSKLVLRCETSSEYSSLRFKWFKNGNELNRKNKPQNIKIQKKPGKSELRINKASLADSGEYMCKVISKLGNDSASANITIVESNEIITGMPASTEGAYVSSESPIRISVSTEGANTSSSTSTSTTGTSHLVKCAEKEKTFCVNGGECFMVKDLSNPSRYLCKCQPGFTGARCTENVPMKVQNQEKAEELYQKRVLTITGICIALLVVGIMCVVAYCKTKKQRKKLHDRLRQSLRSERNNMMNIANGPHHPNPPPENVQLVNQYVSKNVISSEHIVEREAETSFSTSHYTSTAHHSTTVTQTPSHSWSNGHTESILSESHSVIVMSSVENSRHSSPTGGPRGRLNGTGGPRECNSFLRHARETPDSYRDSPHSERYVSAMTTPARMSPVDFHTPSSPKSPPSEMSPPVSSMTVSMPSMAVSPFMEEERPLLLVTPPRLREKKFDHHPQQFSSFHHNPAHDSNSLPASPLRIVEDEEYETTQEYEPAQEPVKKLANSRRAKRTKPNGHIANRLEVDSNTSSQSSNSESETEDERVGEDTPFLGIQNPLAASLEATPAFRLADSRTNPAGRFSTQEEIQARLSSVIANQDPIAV

Regarding `O=C1O[C@H](c2ccccc2)[C@H](c2ccccc2)N2[C@H]1[C@@H](C(=O)O)[C@]1(C(=O)Nc3ccc(C#CC4=CCCCC4)cc31)[C@H]2c1ccc(O)cc1`, the composite z-score in [1] is -0.261; in assay [2] it was -0.208; in [3], -0.0899; in assay [4] it was 0.728; in [5], 0.769; in assay [6] it was 0.92. Also, the composite z-score in assay [7] was 1.13; in [9], 0.189; in [10] it was -0.121; in [11], 1.54; in assay [15], 2.65; in assay [17] it was 0.0169. Further, the values for the composite z-score in assay [18], in [19] and in assay [20] were 0.653, 0.966 and -0.0353, respectively. The z-score in [8] was -0.179 (inactive); in assay [12], -0.206 (inactive); in assay [13], -0.113 (inactive); in [14], -0.776 (inactive); in assay [16], -0.911 (inactive).
Turning to `CCOC(=O)C1=C[C@@H](c2ccccc2)N(S(=O)(=O)c2ccc(C)cc2)[C@H]1c1ccccc1Cl`, the composite z-score is -0.508 in [1]; 0.544 in [2]; 0.168 in assay [3]; 1.1 in assay [4]; 1.5 in [5]; 0.264 in assay [6]. The composite z-score is 0.857 in assay [7]; 0.945 in assay [9]; -0.16 in assay [10]; 1.5 in assay [11]; 2.8 in assay [15]; 0.0935 in assay [17]. The composite z-score worked out at 0.985 in [18], 1.06 in [19] and 0.153 in assay [20]. The z-score was -3.26 (inactive) in assay [8]; 0.849 (inactive) in [12]; 2.19 (inactive) in assay [13]; 2.48 (inactive) in assay [14]; -0.518 (inactive) in assay [16].
Regarding `CC(CO)N1C(=O)[C@@H]2[C@H]3C(=O)OCC=C[C@H]3OC23C=CCN(C(C)(C)C)C(=O)[C@@H]13` (stereo not given in full), the composite z-score is -0.279 in [1]; 0.261 in [2]; -0.128 in [3]; 0.337 in assay [4]; -0.175 in assay [5]; -0.305 in assay [6]. The composite z-score in [7] is 1.51; in assay [9] it was -0.415; in assay [10], -0.0618; in [11], -0.507; in assay [15] it was -1.25; in assay [17], -0.103. In addition, the composite z-score in [18] is -0.429; in assay [19], -0.0056; in assay [20], -0.0656. Further, the z-score in [8] is 1.76 (inactive); in assay [12] it was -0.0994 (inactive); in [13] it was -0.0932 (inactive); in assay [14] it was -0.422 (inactive); in assay [16], -0.607 (inactive).
Regarding `N#Cc1ccc(NN2C(C(O)c3ccc(F)cc3)C=CC3C(=O)N(c4ccccc4)C(=O)C32)cc1` (stereo not given), the composite z-score in assay [1] was -0.28; in assay [2], -0.17; in [3], 0.183; in assay [4] it was -0.0175; in assay [5] it was 0.47; in assay [6], 1.4. Besides, the composite z-score in [7] is 1.07; in [9], 0.87; in assay [10], -0.353; in [11], 1.24; in assay [15], 3.21; in assay [17], -0.0477. The composite z-score in assay [18] is -0.868; in [19] it was 0.443; in [20] it was -0.257. For the same molecule, the z-score in assay [8] is 0.0158 (inactive); in [12] it was 0.537 (inactive); in assay [13], 2.45 (inactive); in assay [14] it was 2.57 (inactive); in assay [16], -0.538 (inactive).
For the molecule `COC(=O)[C@@]1(Cc2ccc(OC)cc2)[C@H]2c3cc(C(=O)N4CCCC4)n(Cc4c(-c5ccccc5)noc4C)c3C[C@H]2CN1C(=O)c1ccccc1`, the composite z-score in assay [1] worked out at 0.194; in assay [2], 0.245; in [3] it was 0.336; in assay [4] it was 0.812; in assay [5], 1.71; in assay [6] it was 1.31. Moreover, the composite z-score in assay [7] stood at 1.25; in [9] it was 1.73; in assay [10], 1.79; in assay [11], 0.525; in assay [15], 3.31; in [17], 0.422. The composite z-score in [18] came to 0.658; in [19], 1.04; in assay [20] it was 0.374. For the same molecule, the z-score in assay [8] was 0.44 (inactive); in [12] it was 0.729 (inactive); in [13] it was 1.32 (inactive); in assay [14] it was 1.77 (inactive); in [16], 0.19 (inactive).
